Records with an inconclusive call do not appear. Some compounds were tested as several samples or in several runs, with calls that do not always agree. The source made the active and inactive calls. Rule for the calls: active = hit-call score of the fitted dose curve at least 0.9, where 1 is the maximum; inconclusive = response in the unintended direction; inactive = score below 0.9.

Chain of human Peroxisome Proliferator-activated Receptor delta (PPARd), PPARD (gene 5467) (Q03181 whole entry, looked up): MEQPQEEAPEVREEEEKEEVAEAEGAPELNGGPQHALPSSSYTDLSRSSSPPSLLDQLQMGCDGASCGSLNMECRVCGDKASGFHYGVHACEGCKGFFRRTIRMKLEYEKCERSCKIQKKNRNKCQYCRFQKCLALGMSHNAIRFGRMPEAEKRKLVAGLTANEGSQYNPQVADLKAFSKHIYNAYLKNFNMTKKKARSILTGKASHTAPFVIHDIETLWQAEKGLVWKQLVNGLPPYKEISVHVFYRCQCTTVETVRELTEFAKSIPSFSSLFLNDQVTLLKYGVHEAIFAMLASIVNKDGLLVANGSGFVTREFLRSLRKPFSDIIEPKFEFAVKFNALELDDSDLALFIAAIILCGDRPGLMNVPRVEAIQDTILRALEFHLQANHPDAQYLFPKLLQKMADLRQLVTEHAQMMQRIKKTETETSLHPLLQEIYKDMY

This assay deals with human Peroxisome Proliferator-activated Receptor delta (PPARd), PPARD (gene 5467) (UniProt Q03181). The assay can be described thus: ATG_PPARd_TRANS: Attagene TRANS-FACTORIAL HepG2 Assay for human Peroxisome Proliferator-activated Receptor delta (PPARd) (AID 2283002). On the procedure:
ATG_TRANS is a cell-based, multiplexed-readout assay that uses HepG2, a human liver cell line, with measurements taken at 24 hours after chemical dosing in a 24-well plate.ATG_PPARd_TRANS is one of 30 assay component(s) measured or calculated from the ATG_TRANS assay. It is designed to make measurements of mRNA induction, a form of inducible reporter, as detected with fluorescence intensity signals by Reverse transcription polymerase chain reaction (RT-PCR) and Capillary electrophoresis technology.Data from the assay component ATG_PPARd_TRANS was analyzed into 1 assay endpoint. This assay endpoint, ATG_PPARd_TRANS, was analyzed in the positive analysis fitting direction relative to DMSO as the negative control and baseline of activity. Using a type of inducible reporter, measures of mRNA for gain-of-signal activity can be used to understand the reporter gene at the transcription factor-level as they relate to the gene PPARD. Furthermore, this assay endpoint can be referred to as a primary readout, because this assay has produced multiple assay endpoints where this one serves a reporter gene function. To generalize the intended target to other relatable targets, this assay endpoint is annotated to the nuclear receptor intended target family, where the subfamily is non-steroidal.
Human liver HepG2 cells are transiently transfected with multiple reporter transcription units (MRTUs) in 6-well plates using FuGene 6 reagent (Roche; 3 ml FuGene/1 mg DNA). The MRTU constructs are regulated by a cis-regulating element (promoter). […] A major difference between the CIS and TRANS system is that in CIS activities of endogenous TFs are measured, whereas the TRANS assay evaluates changes in activities of exogenous, chimeric NR-Gal4 proteins. […] At the end of 24 hour incubation, total RNA was isolated using TriZol reagent (Invitrogen). The isolated RNA is then reverse-transcribed using oligo(dT) primer and Mo-MLV reverse transcriptase (Invitrogen) with DNAse I (Ambion) treatment for 30 min. The one-tenth of the produced cDNA was amplified by PCR using Taq DNA polymerase (Invitrogen) and two reporter sequence-specific primers. The PCR products were fluorescently labeled by primer extension with 6-arboxyfluorescein (6-FAM) 5'-labeled reporter sequence-specific primer (2 min at 95 C, 20 s at 68 C and 10 min at 72 C) and these products were digested with 5U of HpaI (New England Biolabs) for 2h at 37 C. The fragments were purified using Qiaquick PCR columns (Qiagen), analyzed on an ABI 3130xL genetic analyzer (Applied Biosystems) with peak positions identified by using a set of X-rhodamine (ROX)-labeled MapMarker1000 molecular weight standards (BioVentures). The raw capillary electrophoresis data was processed using Attagraph software (Attagene).
Regarding `CO/N=C(/C(=O)OC)c1ccccc1COc1ccccc1C`, the result was inactive.
On to `OCC(F)(F)OC(F)(F)C(F)(F)OC(F)(F)CO`, for which the compound was called inactive.
Same read-out and setting: the entry for `O=S(=O)(c1ccc(O)cc1)c1ccc(O)cc1` is “inactive”.
On to `ClC(Cl)(Cl)c1ccccc1`, for which the result was inactive.
Regarding `CCOP(=S)(Oc1ccc([N+](=O)[O-])cc1)c1ccccc1` (stereo not given), the compound was classed as inactive.
On to `NC(=O)C(F)(F)C(F)(F)F`, for which the compound was called inactive.
With `O=C(CBr)OCc1ccccc1`, the outcome was inactive.
Same read-out and setting: under `ClC(Cl)c1ccccc1` stands “inactive”.
Same read-out and setting: under `CC(=O)CCc1ccc2c(c1)OCO2` stands “inactive”.
Regarding `O=P1(N(CCCl)CCCl)NCCCO1` (stereo not given), the call was inactive.
Same read-out and setting: under `CCCN(CCC)c1c([N+](=O)[O-])cc(C(C)C)cc1[N+](=O)[O-]` stands “inactive”.
Consider `O=S(=O)(F)C(F)(F)C(F)(F)C(F)(F)C(F)(F)C(F)(F)C(F)(F)C(F)(F)C(F)(F)F`, for which the result was inactive.
Still for that read-out and setting: the entry for `Clc1ccc(Oc2ccccc2)cc1` is “inactive”.
Turning to `CCNc1nc(Cl)nc(NC(C)(C)C)n1`, the call was inactive.
Regarding `Cc1c([N+](=O)[O-])cc2c(c1[N+](=O)[O-])C(C)(C)CC2(C)C`, the result was inactive.
As to `ClC1=C(Cl)C2(Cl)C3C(Cl)C(Cl)CC3C1(Cl)C2(Cl)Cl` (stereo not given), the compound was called inactive.
Take `Oc1ccc(I)cc1`: the compound was classed as inactive.
Take `CC(C)(C)c1ccccc1OP(=O)(Oc1ccccc1)Oc1ccccc1`: the compound was classed as inactive.
For `COC(=O)C(F)(F)C(F)(F)OC(F)(C(F)(F)F)C(F)(F)OC(F)=C(F)F` (stereo not given), the compound was called inactive and the AC50 was 15.4 µM (active).
As for `CCCCc1ccc(O)cc1`, the compound was classed as inactive.
Still for that read-out and setting: under `NNC(N)=S` stands “inactive”; under `OCC(F)(F)OC(F)(F)C(F)(F)OC(F)(F)C(F)(F)OC(F)(F)CO`, “inactive”; under `CCC1(c2ccccc2)C(=O)N=C(O)NC1=O` (stereo not given), “inactive”.
For `CCOP(=S)(OCC)SCSc1ccc(Cl)cc1`, the outcome was inactive.
Still for that read-out and setting: the entry for `CC(C)(C)OOC(C)(C)C` is “inactive”; for `O=C(O)C(Cl)Cl` it is “inactive”; for `O=c1[nH]c2ccccc2c(=O)o1` it is “inactive”.
Still for that read-out and setting: the entry for `Cc1ccc2c(c1N)C(=O)c1ccccc1C2=O` is “inactive”.
Still for that read-out and setting: under `CCOS(=O)(=O)OCC` stands “inactive”.
For `Cc1cccc(N)c1`, the compound was called inactive.
Same read-out and setting: the entry for `O=C(O)C(F)(F)OC(F)(F)C(F)(F)OC(F)(F)F` is “inactive”.
On the same count and under the same terms, under `COP(=O)(CCC(=O)NCO)OC` stands “inactive”.
Same read-out and setting: under `c1ccc2c(c1)Nc1ccccc1S2` stands “inactive”; under `O=C(O)C(F)(OC(F)(F)C(F)(F)C(F)(F)F)C(F)(F)F` (stereo not given), “inactive”.
`O=C(O)C(F)(F)OC(F)(F)C(F)(F)OC(F)(F)C(=O)O`: the compound was called inactive.
The same measure, in the same setting: under `CCCCC(CC)COC(=O)c1c(Br)c(Br)c(Br)c(Br)c1C(=O)OCC(CC)CCCC` (stereo not given) stands “inactive”; under `CC1(C)CN=C(NN=C(/C=C/c2ccc(C(F)(F)F)cc2)/C=C/c2ccc(C(F)(F)F)cc2)NC1`, “inactive”.
On the same count and under the same terms, the entry for `CCOP(=S)(OCC)SCS(=O)(=O)CC` is “inactive”; for `FC(F)(F)c1ccc(Cl)cc1` it is “inactive”.
